What is called inhibition is the drop in the measured response relative to a control, in per cent.

In PubChem BioAssay AID441 (NMMLSC, 2006) one finds inhibition data, which are given here for 94 molecules.

Molecules are shown by their SMILES. In all, about 24,000 compounds went through this assay and about 70 (0.3%) were called active. The list comes from a sample in which actives are over-represented; it also holds similar structures and randomly drawn compounds. Unmarked numbers belong to inactive results. No stated cut-off is given here; in the data, active means inhibition above about 30%; inconclusive means no clear call, values can overlap the other calls; inactive means below that.

N-formyl peptide receptor 2 (Homo sapiens), sequence (P25090 whole entry, looked up): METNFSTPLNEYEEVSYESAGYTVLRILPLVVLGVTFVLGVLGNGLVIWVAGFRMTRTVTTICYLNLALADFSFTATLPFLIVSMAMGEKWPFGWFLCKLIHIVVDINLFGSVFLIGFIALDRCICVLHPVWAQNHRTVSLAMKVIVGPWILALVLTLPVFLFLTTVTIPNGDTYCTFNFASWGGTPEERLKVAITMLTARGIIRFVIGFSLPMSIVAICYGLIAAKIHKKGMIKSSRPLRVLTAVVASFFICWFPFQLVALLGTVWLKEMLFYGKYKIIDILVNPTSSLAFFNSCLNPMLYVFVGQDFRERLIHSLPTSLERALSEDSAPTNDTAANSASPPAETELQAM

The experiment concerns the target N-formyl peptide receptor 2 (Homo sapiens) (UniProt P25090). Nature of the experiment: small molecules displacing FPRL1 fluorescent ligand – cell-based, FPR counter-screen, flow cytometry, primary screen (AID 441).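 Further: 0% = buffer alone and 100% = receptor blocker peptide.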 Conditions: FPRL1-expressing cells, fluorescent ligand binding inhibition, stronger effect = higher value, concentration not given here. (A counterscreen serves to expose hits that act by an unwanted route or on another target.)
In the case of `COCCCN1C(=O)C(=O)/C(=C(/O)c2ccc3c(c2)CC(C)O3)C1c1cccnc1` (centres undefined), the inhibition is 28.3%. Take `Cc1c(NC(=O)C(C)OC(=O)c2cc3c4ccccc4n(C)c3s2)c(=O)n(-c2ccccc2)n1C` (centres undefined): the inhibition was 0.1%. As for `Cc1cccc(C2c3c(n(C)c(=O)n(C)c3=O)N=C3c4ccccc4C(=O)C32)c1` (centres undefined), the inhibition was -4.5%. With `N#CCCN1CCN(S(=O)(=O)c2ccc(S(=O)(=O)N3CCCC3)cc2)CC1`, the inhibition is 1.9%. Regarding `COc1ccc(-c2ccc(Nc3ccc(S(=O)(=O)N4CCCC4)cc3)nn2)cc1OC`, the inhibition was 2.7%. On to `CC(=O)c1c(C)[nH]c(C(=O)NCCCN2CCCC2)c1C`, for which the inhibition is 2.2%.

`COc1ccc(-c2nnc(SCC(=O)NC3CCCCC3)o2)cc1OC`: the inhibition is 2.7%. For `O=C(Nc1cccnc1)c1ccc2c(c1)OCO2`, the inhibition is -0.1%. For the molecule `O=C(Cn1nc(Cc2cccnc2)c2ccccc2c1=O)NCC1COc2ccccc2O1` (centres undefined), the inhibition is -7.3%. For `CCCNC(=O)C1CC(=O)N(c2ccc(OCC(=O)Nc3cccc(C)c3C)cc2)C1` (centres undefined) the value was -4.6%; for `O=C1NC(c2ccncc2)Nc2sc3c(c21)CCCC3` (centres undefined), 0.8%. `COc1ccccc1N1CCN(c2nc3ccccc3n3nnnc23)CC1`: the inhibition is -3.6%. For `CC(C)COC(=O)C1C2C=CC3(CN(C(C)c4ccc(Br)cc4)C(=O)C13)O2` (centres undefined) the value was 17.2%. Take `Cc1cc(C)c2c(n1)nn1c(N3CCN(c4cccc(Cl)c4)CC3)cc(C)nc21`: the inhibition was 1.1%. The same measure for `COc1cc2ccccc2cc1C(=O)Nc1ccc(S(=O)(=O)Nc2cc(C)on2)cc1`: 1.4%. In the case of `Cc1c2cnn(-c3ccccc3)c(=O)c2c(C)n1CCCC(=O)N1CCN(C)CC1`, the inhibition is 0%. The same measure for `CCOC(=O)N1CCN(C(=O)c2ccc3nc4cc(Cl)ccc4c(=O)n3c2)CC1`: -10%; for `CCOC(=O)c1[nH]c2c(c1C)C(=O)CC(c1ccc(N(C)C)cc1)C2` (centres undefined): -0.6%. For `Cc1c(C(=O)Nc2ccccc2Cl)oc2ccc(S(=O)(=O)N3CCC4(CC3)OCCO4)cc12`, the inhibition was -12.5%. As for `CN(C)/C=C1\C=C(c2ccccc2)OC1=O`, the inhibition was -0.8%.

For the molecule `c1ccc(Cc2nn3c(Cn4cnc5ccccc54)nnc3s2)cc1`, the inhibition was 4.2%. As for `Cc1ccccc1CSc1nnc(Cn2c(=O)sc3ccccc32)n1C`, the inhibition was 5.5%. On to `CC1=C(C(=O)Nc2ccccc2)C(c2cccs2)C(C#N)=C(SCC#N)N1` (centres undefined), for which the inhibition is -2.4%. On to `COc1ccc(/C(O)=C2\C(=O)C(=O)N(Cc3ccco3)C2c2ccc(OC)cc2OC)cc1` (centres undefined), for which the inhibition was 26.8%. As to `COC(=O)[C@H](C(C)C)n1c(C)c(C(C)=O)c(C(C)=O)c1C`, the inhibition was 31.1% (active). Consider `COc1ccc(CCNC(=O)c2cc(-c3ccc4c(c3)OCO4)on2)cc1OC`, for which the inhibition is -0.8%. For `Cc1ccc(NC(=O)CN(C)S(=O)(=O)c2cnc[nH]2)cc1C` the value was -2.5%. For `CCN1CCN(Cc2c(O)ccc3c(=O)c(-c4ccc(OC)c(OC)c4)c(C(F)(F)F)oc23)CC1` the value was -3.1%. For `Cc1cc(N2C(=O)C(=O)/C(=C(/O)c3ccccc3)C2c2cccc(Br)c2)no1` (centres undefined) the value was -8.1%; for `Cc1nc2ncnn2c(C)c1CCC(=O)N1CCN(C(=O)c2ccco2)CC1`, -3.3%; for `O=C(C1=C(O)C(=O)N(Cc2ccccc2)C1c1cccnc1)c1ccco1` (centres undefined), 1.3%. As for `CC1Cc2cc(/C(O)=C3\C(=O)C(=O)N(CCN4CCOCC4)C3c3ccccc3F)ccc2O1` (centres undefined), the inhibition is 30.8% (active). Regarding `O=C(Cn1cnc2c(nnn2Cc2ccc(F)cc2)c1=O)NCc1ccc2c(c1)OCO2`, the inhibition was -2.3%. Regarding `Cc1cccc(N2CCN(C(=O)c3cc4c(=O)[nH]c5ccccc5c4n3C)CC2)c1C`, the inhibition is -5%.

For `CCCCOc1ccc(C(=O)NCc2ccco2)cc1`, the inhibition was -9.3%.

For the molecule `COc1ccc(NC(C)=O)cc1NC(=O)CN1CCN(c2ccccn2)CC1`, the inhibition was -0.9%.

On to `Cc1cccc(NC(=O)CN2CCCN(S(=O)(=O)c3ccc(Br)s3)CC2)c1`, for which the inhibition is 6.3%. Regarding `COC(=O)C1=C(C)OC(N)=C(C#N)C1c1cc(OC)ccc1OC` (centres undefined), the inhibition is 5.9%. The same measure for `Cc1nnc(SCCCn2c(N3CCCCC3)nc3c2c(=O)[nH]c(=O)n3C)s1`: 0.8%; for `CCOC(=O)c1nnn(-c2nonc2OC)c1-c1ccccc1`: 5.9%.

In the case of `CCOC(=O)C1CCN(C(=O)Cc2c(C(=O)O)[nH]c3ccccc23)CC1`, the inhibition was 0.3%. For `O=C1CC(c2ccccc2)CC(O)=C1C=NCCN1CCOCC1` (centres undefined) the value was 1.2%; for `Cn1c(C(=O)N2CCC(C(N)=O)CC2)cc2c(=O)n(C)c3ccccc3c21`, -1.2%; for `CC(C)Cc1cc(C(=O)Nc2cc(Br)ccc2O)no1`, -1.4%. On to `O=C(NCc1ccco1)C1CCCN(S(=O)(=O)c2cnc[nH]2)C1` (centres undefined), for which the inhibition is 0.2%. `CCOC(=O)C1CCN(C(=O)C2CCN(S(=O)(=O)c3c(C)noc3C)CC2)CC1`: the inhibition was 10.6%.

In the case of `COc1cccc(NC(=O)C2CCCN2C(=O)OCc2ccccc2)c1` (centres undefined), the inhibition is 0.3%.

In the case of `Cc1ccc(-n2nc3cc(Cl)c(NC(=O)c4ccco4)cc3n2)cc1`, the inhibition is -4.7%. The same measure for `Cc1ccc(-c2nc(CS(=O)CC(=O)NC3CCCC3)c(C)o2)cc1` (centres undefined): 1.4%; for `CC(=O)c1c(C)c[nH]c1C`: 6%. Regarding `COc1cccc(Nc2nnc(SCC(=O)N3CC(C)OC(C)C3)s2)c1` (centres undefined), the inhibition was -0.3%. The same measure for `Cc1noc(C)c1S(=O)(=O)NCCc1ccc(S(N)(=O)=O)cc1`: 3%; for `COc1cccc(C(CC(=O)NCCN2CCOCC2)NS(=O)(=O)c2ccc(C)cc2)c1OC` (centres undefined): 0.8%; for `CC1CCC(NS(=O)(=O)c2ccc3c(c2)n(C)c(=O)c(=O)n3C)CC1` (centres undefined): -4.7%. For the molecule `CC(=O)N(CC1CCCO1)C1(C(=O)NC2CCCC2)CCCCC1` (centres undefined), the inhibition was 4%. Regarding `COc1ccc(OC)c(NC(=O)CC(Cc2ccccc2OC)C(=O)O)c1` (centres undefined), the inhibition was 9.6%. For `CCN1CCN(c2ncnc3c2oc2nc(C)c4c(c23)CC(C)(C)OC4)CC1` the value was 1.2%; for `COc1cccc(OCC(O)CN2CCN(CCO)CC2)c1` (centres undefined), 2.6%; for `CCOc1ccc2c(=O)c(-c3ccc4c(c3)OCCCO4)c(C)oc2c1`, -9.1%.

Take `CC1(C)CC(O)C(CCC(O)c2ccccc2)C(C)(C)N1` (centres undefined): the inhibition is 6.7%. For `Cc1cc(Nc2ccccc2)n(CCC#N)n1`, the inhibition is 9.1%. On to `O=C(CCN1C(=O)c2ccncc2C1=O)Nc1ccc2c(c1)OCCO2`, for which the inhibition is 9.6%. For the molecule `CCCSc1nc2c(c(=O)[nH]c(=O)n2C)n1CCc1ccccc1`, the inhibition was 0.6%. For `Cc1nc2ccc(S(=O)(=O)NCC(=O)O)cc2s1` the value was 6.9%. On to `CC1(C)Oc2ccc3ccc(=O)oc3c2/C(=C/NCCO)C1=O`, for which the inhibition is -5.7%. `COc1cccc(-c2nc3n(n2)C(c2ccccc2Cl)C(C(N)=O)=C(C)N3)c1` (centres undefined): the inhibition is -2.8%. As for `CCOC(=O)c1ccc2[nH]c(C)c(CN3CCN(C)CC3)c(=O)c2c1`, the inhibition was -3.9%. On to `COc1cc(C2C(C(=O)Nc3ccc(F)cc3)=C(C)Nc3nc(CCCO)nn32)cc(OC)c1OC` (centres undefined), for which the inhibition is -2.7%.

Turning to `Cc1cc(N2C(=O)C(=O)/C(=C(/O)c3ccc(Cl)cc3)C2c2cccc(Br)c2)no1` (centres undefined), the inhibition was -2.5%.

On to `CCC1=C(C(=O)OC)C(c2cc(OC)ccc2OC)C(C#N)=C(N)O1` (centres undefined), for which the inhibition is -1.1%.

Consider `Cc1ccc(S(=O)(=O)n2nc(OC(=O)C(C)(C)C)cc2N)cc1`, for which the inhibition is -2.2%. `CCCCOC(=O)Nc1nccs1`: the inhibition was -2.9%.

With `CCOc1cccc(-c2nnc3sc(COc4ccc(OC)cc4)nn23)c1`, the inhibition was -1%. The same measure for `CC(C)C[C@H](NC(=O)Nc1cccc(C(F)(F)F)c1)C(=O)O`: 2.8%; for `COc1ccc(NC(=O)CCNC(=O)Cn2ccc3ccccc3c2=O)c(OC)c1`: -0.5%; for `COCCCNC(=O)c1ccc2c(c1)ncn2-c1ccccc1OC`: 0.4%. The same measure for `Cc1ccccc1-n1nnc2c(=O)oc3ccccc3c21`: -2.1%. Consider `CCCCN(CC)C(=O)CN(C)S(=O)(=O)c1cccc2nsnc12`, for which the inhibition was 1%. As to `O=C(Nc1ccccc1)N(Cc1cccnc1)Cc1ccco1`, the inhibition was 3.6%.

`Cc1cc(C)c2c(n1)nn1c(N3CCOCC3)cc(C)nc21`: the inhibition was -1.1%.

Turning to `COc1ccc(CC(=O)Nc2ccc(-c3nnc(-c4ccc(C)cc4)o3)cc2)cc1`, the inhibition is 51.1% (active). With `Fc1ccccc1C(c1nnnn1Cc1ccc2c(c1)OCO2)N1CCN(Cc2ccccc2)CC1` (centres undefined), the inhibition is 10.3%.

Consider `Nc1scc(-c2ccncc2)c1Cl`, for which the inhibition was -8.7%.

For the molecule `CCOC(=O)c1cc2cc(-c3c(C(=O)OCC)oc4cc(O)cc(O)c4c3=O)ccc2o1`, the inhibition was 1.4%. For `O=C(CN1CCN(c2ccccc2F)CC1)c1ccc2c(c1)OCO2`, the inhibition is -9.1%. As to `Cc1cccc(NC(=O)CSc2nnc(NC(=O)CN3CCOCC3)s2)c1`, the inhibition is 8.7%. For `COc1ccc(S(=O)(=O)NC2(C(F)(F)F)N=C3SCCN3C2=O)cc1` (centres undefined), the inhibition was 0.8%.

In the case of `C/C(=C(\C#N)C(=O)NCCCN1CCOCC1)N(C)C`, the inhibition was -7.6%. The same measure for `Clc1ccc(Cc2nn3c(-c4ccncc4)nnc3s2)cc1`: 54.5% (active); for `O=C1C(=O)N(CCN2CCOCC2)C(c2ccccn2)/C1=C(/O)c1ccc(Cl)cc1` (centres undefined): -6.2%; for `CCOC(=O)C1C(=O)C=C(c2ccc(OC)cc2)CC1c1ccco1` (centres undefined): -6.4%.

Take `C=CCNC(=O)CSc1nc2sc(C)c(C)c2c(=O)[nH]1`: the inhibition is -8.9%.

As for `O=C1CCc2cc(S(=O)(=O)N3CCC(C(=O)NCc4ccccc4Cl)CC3)ccc2N1`, the inhibition was -0.3%. As for `CCOC(=O)c1oc2c(CN3CCN(C)CC3)c(O)ccc2c(=O)c1-c1ccc(Br)cc1`, the inhibition was -3%.
